From publication PMC8222333, “AsCas12a ultra nuclease facilitates the rapid generation of therapeutic cell medicines”

Tests used:
Experiment in all cases: Spec-seq (native PAGE EMSA with sequencing of bound and unbound); 25 mM Tris-HCl pH 7.4, 150 mM KCl, 5 mM MgCl2, 10% glycerol, 1 mM DTT, 40 ng/uL salmon sperm DNA; 400 nM Cas12a, 480 nM crRNA, 50 nM library, 37 C 1 h; native PAGE at room temperature; high values mean tight binding
Conditions in all cases: protein: recombinant
dAsCas12a S542R = dAsCas12a S542R (Acidaminococcus sp., UniProt U2UMQ6 1-1307, S542R;D908A;E993A;D1235A)
d-enCas12a = d-enCas12a (Acidaminococcus sp., UniProt U2UMQ6 1-1307, E174R;S542R;K548R;D908A;E993A;D1235A)
d-enCas12a-Ultra = d-enCas12a-Ultra (Acidaminococcus sp., UniProt U2UMQ6 1-1307, E174R;S542R;K548R;M537R;F870L;D908A;E993A;D1235A)
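Further: relative affinity from the bound to unbound sequence frequency ratio in Spec-seq.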

Row | Binder | binding signal (dAsCas12a S542R) [lnKA] | binding signal (d-enCas12a) [lnKA] | binding signal (d-enCas12a-Ultra) [lnKA]
1 | CGCC (dsDNA) DNA 1: GCTATCTAGTGCTCAGTACGCACTGCGCCAGGAAACTTCTGGCAGGACCAGGTCATGAGATCGGAAGAGCACACGTCTGAACTCCAGTCA DNA 2: TGACTGGAGTTCAGACGTGTGCTCTTCCGATCTCATGACCTGGTCCTGCCAGAAGTTTCCTGGCGCAGTGCGTACTGAGCACTAGATAGC RNA: AAUUUCUACUCUUGUAGAUAGGAAACUUCUGGCAGGACC | -8.54 | -1.48 | -0.384
2 | CGGA (dsDNA) DNA 1: GCTATCTAGTGCTCAGTACGCACTGCGGAAGGAAACTTCTGGCAGGACCAGGTCATGAGATCGGAAGAGCACACGTCTGAACTCCAGTCA DNA 2: TGACTGGAGTTCAGACGTGTGCTCTTCCGATCTCATGACCTGGTCCTGCCAGAAGTTTCCTTCCGCAGTGCGTACTGAGCACTAGATAGC RNA: AAUUUCUACUCUUGUAGAUAGGAAACUUCUGGCAGGACC | -8.76 | -5.73 | -3.26
3 | GACA (dsDNA) DNA 1: GCTATCTAGTGCTCAGTACGCACTGGACAAGGAAACTTCTGGCAGGACCAGGTCATGAGATCGGAAGAGCACACGTCTGAACTCCAGTCA DNA 2: TGACTGGAGTTCAGACGTGTGCTCTTCCGATCTCATGACCTGGTCCTGCCAGAAGTTTCCTTGTCCAGTGCGTACTGAGCACTAGATAGC RNA: AAUUUCUACUCUUGUAGAUAGGAAACUUCUGGCAGGACC | -8.67 | -4.44 | -1.74
4 | CGGC (dsDNA) DNA 1: GCTATCTAGTGCTCAGTACGCACTGCGGCAGGAAACTTCTGGCAGGACCAGGTCATGAGATCGGAAGAGCACACGTCTGAACTCCAGTCA DNA 2: TGACTGGAGTTCAGACGTGTGCTCTTCCGATCTCATGACCTGGTCCTGCCAGAAGTTTCCTGCCGCAGTGCGTACTGAGCACTAGATAGC RNA: AAUUUCUACUCUUGUAGAUAGGAAACUUCUGGCAGGACC | -8.51 | -5.63 | -3.15
5 | GAAT (dsDNA) DNA 1: GCTATCTAGTGCTCAGTACGCACTGGAATAGGAAACTTCTGGCAGGACCAGGTCATGAGATCGGAAGAGCACACGTCTGAACTCCAGTCA DNA 2: TGACTGGAGTTCAGACGTGTGCTCTTCCGATCTCATGACCTGGTCCTGCCAGAAGTTTCCTATTCCAGTGCGTACTGAGCACTAGATAGC RNA: AAUUUCUACUCUUGUAGAUAGGAAACUUCUGGCAGGACC | -8.54 | -5.79 | -3.39
6 | GACC (dsDNA) DNA 1: GCTATCTAGTGCTCAGTACGCACTGGACCAGGAAACTTCTGGCAGGACCAGGTCATGAGATCGGAAGAGCACACGTCTGAACTCCAGTCA DNA 2: TGACTGGAGTTCAGACGTGTGCTCTTCCGATCTCATGACCTGGTCCTGCCAGAAGTTTCCTGGTCCAGTGCGTACTGAGCACTAGATAGC RNA: AAUUUCUACUCUUGUAGAUAGGAAACUUCUGGCAGGACC | -8.46 | -3.91 | -1.34
7 | GACG (dsDNA) DNA 1: GCTATCTAGTGCTCAGTACGCACTGGACGAGGAAACTTCTGGCAGGACCAGGTCATGAGATCGGAAGAGCACACGTCTGAACTCCAGTCA DNA 2: TGACTGGAGTTCAGACGTGTGCTCTTCCGATCTCATGACCTGGTCCTGCCAGAAGTTTCCTCGTCCAGTGCGTACTGAGCACTAGATAGC RNA: AAUUUCUACUCUUGUAGAUAGGAAACUUCUGGCAGGACC | -8.56 | -5.57 | -2.93
8 | CGCG (dsDNA) DNA 1: GCTATCTAGTGCTCAGTACGCACTGCGCGAGGAAACTTCTGGCAGGACCAGGTCATGAGATCGGAAGAGCACACGTCTGAACTCCAGTCA DNA 2: TGACTGGAGTTCAGACGTGTGCTCTTCCGATCTCATGACCTGGTCCTGCCAGAAGTTTCCTCGCGCAGTGCGTACTGAGCACTAGATAGC RNA: AAUUUCUACUCUUGUAGAUAGGAAACUUCUGGCAGGACC | -8.29 | -3.31 | -0.79
9 | CTAC (dsDNA) DNA 1: GCTATCTAGTGCTCAGTACGCACTGCTACAGGAAACTTCTGGCAGGACCAGGTCATGAGATCGGAAGAGCACACGTCTGAACTCCAGTCA DNA 2: TGACTGGAGTTCAGACGTGTGCTCTTCCGATCTCATGACCTGGTCCTGCCAGAAGTTTCCTGTAGCAGTGCGTACTGAGCACTAGATAGC RNA: AAUUUCUACUCUUGUAGAUAGGAAACUUCUGGCAGGACC | -8.27 | -4.66 | -1.69
10 | GAAC (dsDNA) DNA 1: GCTATCTAGTGCTCAGTACGCACTGGAACAGGAAACTTCTGGCAGGACCAGGTCATGAGATCGGAAGAGCACACGTCTGAACTCCAGTCA DNA 2: TGACTGGAGTTCAGACGTGTGCTCTTCCGATCTCATGACCTGGTCCTGCCAGAAGTTTCCTGTTCCAGTGCGTACTGAGCACTAGATAGC RNA: AAUUUCUACUCUUGUAGAUAGGAAACUUCUGGCAGGACC | -8.59 | -5.9 | -3.33
11 | GAAA (dsDNA) DNA 1: GCTATCTAGTGCTCAGTACGCACTGGAAAAGGAAACTTCTGGCAGGACCAGGTCATGAGATCGGAAGAGCACACGTCTGAACTCCAGTCA DNA 2: TGACTGGAGTTCAGACGTGTGCTCTTCCGATCTCATGACCTGGTCCTGCCAGAAGTTTCCTTTTCCAGTGCGTACTGAGCACTAGATAGC RNA: AAUUUCUACUCUUGUAGAUAGGAAACUUCUGGCAGGACC | -8.7 | -5.87 | -3.36
12 | CGGT (dsDNA) DNA 1: GCTATCTAGTGCTCAGTACGCACTGCGGTAGGAAACTTCTGGCAGGACCAGGTCATGAGATCGGAAGAGCACACGTCTGAACTCCAGTCA DNA 2: TGACTGGAGTTCAGACGTGTGCTCTTCCGATCTCATGACCTGGTCCTGCCAGAAGTTTCCTACCGCAGTGCGTACTGAGCACTAGATAGC RNA: AAUUUCUACUCUUGUAGAUAGGAAACUUCUGGCAGGACC | -8.62 | -5.84 | -3.41
13 | GAAG (dsDNA) DNA 1: GCTATCTAGTGCTCAGTACGCACTGGAAGAGGAAACTTCTGGCAGGACCAGGTCATGAGATCGGAAGAGCACACGTCTGAACTCCAGTCA DNA 2: TGACTGGAGTTCAGACGTGTGCTCTTCCGATCTCATGACCTGGTCCTGCCAGAAGTTTCCTCTTCCAGTGCGTACTGAGCACTAGATAGC RNA: AAUUUCUACUCUUGUAGAUAGGAAACUUCUGGCAGGACC | -8.23 | -5.82 | -3.51
14 | CGCT (dsDNA) DNA 1: GCTATCTAGTGCTCAGTACGCACTGCGCTAGGAAACTTCTGGCAGGACCAGGTCATGAGATCGGAAGAGCACACGTCTGAACTCCAGTCA DNA 2: TGACTGGAGTTCAGACGTGTGCTCTTCCGATCTCATGACCTGGTCCTGCCAGAAGTTTCCTAGCGCAGTGCGTACTGAGCACTAGATAGC RNA: AAUUUCUACUCUUGUAGAUAGGAAACUUCUGGCAGGACC | -8.52 | -4.5 | -1.29
15 | CTGC (dsDNA) DNA 1: GCTATCTAGTGCTCAGTACGCACTGCTGCAGGAAACTTCTGGCAGGACCAGGTCATGAGATCGGAAGAGCACACGTCTGAACTCCAGTCA DNA 2: TGACTGGAGTTCAGACGTGTGCTCTTCCGATCTCATGACCTGGTCCTGCCAGAAGTTTCCTGCAGCAGTGCGTACTGAGCACTAGATAGC RNA: AAUUUCUACUCUUGUAGAUAGGAAACUUCUGGCAGGACC | -8.71 | -5.32 | -2.48
16 | CTCG (dsDNA) DNA 1: GCTATCTAGTGCTCAGTACGCACTGCTCGAGGAAACTTCTGGCAGGACCAGGTCATGAGATCGGAAGAGCACACGTCTGAACTCCAGTCA DNA 2: TGACTGGAGTTCAGACGTGTGCTCTTCCGATCTCATGACCTGGTCCTGCCAGAAGTTTCCTCGAGCAGTGCGTACTGAGCACTAGATAGC RNA: AAUUUCUACUCUUGUAGAUAGGAAACUUCUGGCAGGACC | -6.92 | -3.29 | -0.685
17 | CTGG (dsDNA) DNA 1: GCTATCTAGTGCTCAGTACGCACTGCTGGAGGAAACTTCTGGCAGGACCAGGTCATGAGATCGGAAGAGCACACGTCTGAACTCCAGTCA DNA 2: TGACTGGAGTTCAGACGTGTGCTCTTCCGATCTCATGACCTGGTCCTGCCAGAAGTTTCCTCCAGCAGTGCGTACTGAGCACTAGATAGC RNA: AAUUUCUACUCUUGUAGAUAGGAAACUUCUGGCAGGACC | -8.46 | -5.9 | -3.29
